Bioassay records from PubChem.
MCF10A rerep: inducers of DNA re-replication in MCF 10A breast cells | MCF 10A DNA re-replication, Hoechst nuclear intensity, 48 h | Potency, µM (highest dose often 46.1 µM), inactives show top-dose activity, positive = re-replication, most hits filed as activators | 350,000 tested, 2.9% active | AID 624296; further: % of control where 0% means no effect; nearly all actives have a fitted effect of over 50% in size
ELG1 repair inh: inhibitors of ELG1-dependent DNA repair in HEK293T cells; HEK293T ELG1-luciferase reporter, luminescence, 16 h; DNA damage induced by 5-fluorouridine; Potency, µM (doses to about 46.1 µM), for the others: top-dose activity change, negative = inhibition, usual class: inhibitors; 330,000 tested, 2.3% active; further: on the % scale 0 is the no-effect control and ±100 the full control effect; nearly all actives have a fitted effect of over 55% in size
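DMSO vehicle served as the neutral condition. Each well held 2,000 cells given 5-fluorouridine plus compound; after 16 hr at 37 °C/5% CO2, ONE-Glo was added and luciferase measured 30 min later.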
KB-V1 MDR tox: KB-V1 MDR subline cytotoxicity; KB-V1 MDR cells viability, CellTiter-Glo, 72 h; Potency, µM (highest dose often 46.1 µM), most hits filed as cytotoxic; 400,000 tested, 3.4% active; AID 1347076; further: on the % scale 0 is the no-effect control and ±100 the full control effect; nearly all actives have a fitted effect of over 60% in size
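In this primary screen, KB-V1 cells overexpressing P-gp are incubated with library compounds (lowest to highest concentration) for 72 h at 37 degrees C before a luminescent ATP viability read.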
SW480 rerep: DNA re-replication induction in SW480 cells; SW480 DNA re-replication, Hoechst DNA content imaging, 48 h; 340,000 tested, 1.8% active; Potency, µM (highest dose often 46.1 µM), for inactives: at the top dose re-replication activation, actives largely listed as activators; further: % of control where 0% means no effect; nearly all actives have a fitted effect of over 55% in size
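Treated cells incubate 48 hr (37 C, 5% CO2), are stained 40 min with Hoechst, and nuclear fluorescence is enumerated; a rise in nuclei with high DNA signal marks re-replication.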
KB-3-1 cytotox: kills parental KB-3-1 adenocarcinoma cells. Potency, µM (titrated, usually from 46.1 µM), most hits filed as cytotoxic. KB-3-1 viability, CellTiter-Glo ATP luminescence, 72 h. 400,000 tested, 1.4% active. AID 1347075; further: on the % scale 0 is the no-effect control and ±100 the full control effect; nearly all actives have a fitted effect of over 60% in size
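Parental KB-3-1 viability, qHTS format: 72 h compound exposure, 37 °C; CellTiter-Glo; media-only wells and DMSO plates as controls; concentration-effect fits on corrected data.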
Numbers without * were called inactive; i = inactive; ? = inconclusive; / = no result given; ! = a repeat was not active; [ ] = dose if it differs, or a comment. Rows were chosen to be rich in hits. Some 8.1% of all compounds tested hit in one or more screens of this group. The call rests on the fitted dose curve; in most records, active means well fitted curve in the direction sought with a large enough effect; inconclusive means small, poorly fitted or top-dose-only effect, or another doubt; inactive means no such curve, though single readings can be large; an effect the other way counts as inactive or inconclusive. Potency means the concentration at half of the fitted maximal effect.

SMILES	MCF10A rerep	ELG1 repair inh	KB-V1 MDR tox	SW480 rerep	KB-3-1 cytotox
Cc1ccccc1NC(=O)CSc1nc2c(c(=O)n(C)c(=O)n2C)n1Cc1ccccc1F	/	/	i	/	i
Cn1c(Oc2ccc(Cl)cc2)c(C=O)c2ccccc21	?	12µM*	?	-1%[9.22 µM]	21µM*
CCCn1c(=O)c(C(=O)NCc2cccnc2)c(O)c2ccccc21	20%	-11%	10µM*	?	i
CN1CCN(S(=O)(=O)c2ccc(NC(=O)c3ccc(Br)s3)cc2)CC1	15µM*	12%	i	?	i
CCOC(=O)/C(C(=O)Nc1ccc(Cl)cc1Cl)=C1/NC(C)(C)Cc2ccccc21	/	0%	/	/	/
Cc1ccc(C)c2[nH]c(=O)c(CN(Cc3cccs3)C(=S)NCc3ccco3)cc12	-5%	16µM*	i	/	i
CC1=C(C(N)=O)C(c2cccc(O)c2)n2ncnc2N1 (stereo not drawn)	/	/	?	/	i
COCCn1nnnc1C(c1ccccc1)N1CCN(Cc2ccc3c(c2)OCO3)CC1 (stereo not drawn)	3%	0%	i	-2%	i
N#Cc1ccccc1OCCCN1CCC(C(O)(c2ccccc2)c2ccccc2)CC1	/	/	23µM*	/	?
CN(C)c1ccc(NC(=O)c2ccc(Cn3cc([N+](=O)[O-])cn3)cc2)cc1	?	?	i	?	18µM*
O=C(CCCCCNc1nc(=S)[nH]c2ccccc12)NCCc1ccc(Cl)cc1	?	0%	i	17%	i
O=C(Nc1ccc2c(c1)OCO2)c1cc(-c2ccncc2)nc2ccccc12	18µM*	-18%	?	?	?
CCOC(=O)N1CCN(C(=O)C[C@@H]2C[C@@]3(C(=O)OC)CC(C)(C)CC=C3N(Cc3cccc4ccccc34)C2=O)CC1	/	/	18µM*	/	i
O=C1Nc2cc(C(=O)NCCCN3CCCC3)ccc2S/C1=C/c1ccccc1F	?	4%	i	18µM*	i
O=C(CC1C(=O)NCCN1Cc1ccccc1C(F)(F)F)NC1CCCC1 (stereo not drawn)	0%	-6%	/	6%	/
Cc1ccnc(SCC(=O)N2CCCc3ccccc32)n1	0%	18%	i	-39%	i
CCCC(=O)NC(c1ccco1)c1cc(Cl)c2cccnc2c1O (stereo not drawn)	?	?	?	?	i
O=C(Nc1cccn(Cc2c(Cl)cccc2Cl)c1=O)c1ccc(Cl)cc1Cl	15%	-5%	16µM*	24%	21µM*
CC(=O)Nc1ccc2c(c1)CCCC2=O	-5%	?	i	-2%	i
Cc1cc(C)nc(SCC(=O)Nc2ccc(S(=O)(=O)NC(C)(C)C)cc2)n1	-3%	?	21µM*	1%	i
COc1ccc(CN2CCN(C(=O)c3ccc(CNS(=O)(=O)c4ccc(C)cc4)cc3)CC2)c(OC)c1OC	-5%	9.2µM*	i	-5%	?
COc1ccc(-c2sc3ccccc3c2-c2ccc(O)cc2)cc1	?	1%	i	6%	?
CC(C)CC1Nc2ncnc(N3CCN(c4ccccc4)CC3)c2N(Cc2ccccc2)C1=O (stereo not drawn)	-1%	?	i	?	i
Cc1ccccc1CSCCNC(=O)c1ccccc1	9%	4%	16µM*	1%	i
Oc1ccccc1CNCC12CC3CC(CC(C3)C1)C2	-2%	6%	i	?	i
SMILES	MCF10A rerep	ELG1 repair inh	KB-V1 MDR tox	SW480 rerep	KB-3-1 cytotox
O=C(c1cc2cc(Cl)ccc2[nH]1)N1CCN(c2ccc(F)cc2)CC1	21%	-1%	i	29%	i
CCOC(=O)C1=NNC(C(=O)c2ccc(C)cc2)C1c1ccc(OC)cc1 (stereo not drawn)	1%	-15%	?	0%	i
COc1ccc(-c2c(-c3ccccc3OC)oc3ccccc23)cn1	16µM*	?	i	-4%	i
CCOC(=O)N1CCN(C2=C(NS(=O)(=O)c3ccc(NC(C)=O)cc3)C(=O)c3ccccc3C2=O)CC1	?	-16%	i	?	i
Cn1c(=O)cc(SCC(=O)NCc2ccc(F)cc2)c2ccccc21	15µM*	3%	i	15%	?
C=CCN1C=CC(=O)[C@@H](O)[C@H]1c1ccccc1Br	-28%	/	?	6%[9.22 µM]	i
CC(C)Cn1c(=O)c(C(=O)Nc2cnccn2)c(O)c2ccccc21	-2%	0%	i	3%	i
CCOc1cc(N2CCOCC2)c(OCC)cc1NS(=O)(=O)c1ccc(Cl)s1	6.3µM*	19%	5.2µM*	18µM*	6.5µM*
CCOC(=O)c1ccc(NC(=O)CN(C)S(=O)(=O)c2ccc(Br)s2)cc1	?	26µM*	i	-1%	i
COc1cccc(NC(=O)c2ccc3c(O)c(S(=O)(=O)c4ccccc4)c(=O)[nH]c3c2)c1	3%	12%	i	17%	i
CCc1ccc(CN(C(=O)c2cc3ccccc3oc2=O)C2CCS(=O)(=O)C2)cc1 (stereo not drawn)	4%	?	i	-1%	i
O=C(NNC(=O)c1ccc(O)cc1O)c1ccc(Cl)cc1	4%	?	i	?	?
CCc1cccc2c(C(=O)COC(=O)/C=C/c3ccc(O)c(OC)c3)c[nH]c12	-52%	21µM*	i	22%	i
CCOC(=O)c1oc2cc(OC(C)=O)ccc2c(=O)c1-c1ccc(OC)c(OC)c1	-2%	18%	i	-6%	i
Cc1cc(C)nc(-n2nc(C)c3c(C(F)F)cc(C)nc32)n1	-3%	0%	i	0%	i
Cc1ccc(S(=O)(=O)CS(=O)(=O)c2ccc(C)cc2)cc1	-1%	/	?	-2%	i
N#Cc1cc(NC(=O)c2ccc(F)cc2)c(=O)n2c1[nH]c1ccccc12	/	6.5µM*	/	/	/
CCC(CC)C(=O)Oc1c(Sc2ccccc2[N+](=O)[O-])c(C)nn1C(C)(C)C	24%	1%	15µM*	6%	i
O=C(COc1ccc(Br)cc1F)NC1CC1	7%	?	i	1%	i
CC1=C(C(=O)N(C(C)C)C(C)C)CC(CC(=O)NCCc2ccccn2)C(=O)N1CCC1=CCCCC1 (stereo not drawn)	/	/	i	/	21µM*
O=C(O)C(=O)/C(=C\c1cccc2ccccc12)c1ccc2ccccc2n1	16µM*	-14%	?	?	?
COc1ccccc1NC(=O)CC(=O)CSc1nnc(-c2ccc(C)cc2)n1-c1ccccc1	-2%	6%	13µM*	-65%	i
Cc1cccc(-c2nc(NCCCN3CCOCC3)c3ccccc3n2)c1	?	?	i	-2%	?
